Measurements from PubChem BioAssay (EPA / NIEHS).
“And” between values parts separate entries of the source, which are not always exact repeats. Equal entries are not always repeated. Results filed as inconclusive are left out. Where a structure was tested more than once in an assay, its records may differ in their call. The source made the active and inactive calls. The calls were made as follows, unless noted: active = hit-call score of the fitted dose curve at least 0.9, where 1 is the maximum; inactive = score below 0.9.

What was measured:
[1] = ATG_PXRE_CIS: Attagene CIS-FACTORIAL HepG2 Assay for human Pregnane X Receptor Element (PXRE) (AID 2282957); settings: HepG2 Attagene CIS-FACTORIAL PXRE reporter, mRNA; actives raise or lower the signal
Procedure, shortened: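 Read-out: fluorescence of reporter-specific RT-PCR products resolved by capillary electrophoresis, fitted bidirectionally relative to DMSO. Human HepG2 liver cells carried transfected cis-promoter reporter units and were exposed to chemicals for 24 h.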

[2] = ATG_PPRE_CIS: Attagene CIS-FACTORIAL HepG2 Assay for human Peroxisome Proliferator-activated Response Element (PPRE) (AID 2282958); settings: HepG2 PPRE cis-element reporter, Attagene transcription factor profiling; actives raise or lower the signal
Procedure, shortened: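 In this cell-based multiplex, a PPRE cis element drives a reporter sequence in transiently transfected HepG2 cells. Following 24 h treatment, labeled cDNA amplicons are sized and quantified by capillary electrophoresis, with DMSO defining baseline.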

[3] = ATG_RORE_CIS: Attagene CIS-FACTORIAL HepG2 Assay for human RAR-related Orphan Receptor Element (RORE) (AID 2282959); settings: HepG2 Attagene cis-factorial RORE reporter, mRNA; actives raise or lower the signal
Procedure, shortened: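 Endogenous factor activity at a cis response element is read as reporter transcript levels in HepG2 cells, 24 h post-dose. Transcripts are quantified by RT-PCR with capillary electrophoresis, and data fitted in both directions against DMSO.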

[4] = ATG_Sox_CIS: Attagene CIS-FACTORIAL HepG2 Assay for human SRY-box transcription factor (SOX) (AID 2282960); settings: HepG2 Attagene cis-factorial SOX reporter, mRNA; actives raise or lower the signal
Procedure, shortened: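 Measures mRNA induction of a SOX1-associated reporter in HepG2 after 24 h dosing. Fluorescently labelled RT-PCR fragments are separated by capillary electrophoresis, and gain or loss relative to DMSO control is fitted.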

[5] = molecular target: Transcription factor Sp1 (Homo sapiens) (UniProt P08047); experiment: ATG_Sp1_CIS: Attagene CIS-FACTORIAL HepG2 Assay for human Specificity Protein 1 (Sp1) (AID 2282961); settings: HepG2 Sp1 cis-reporter transcription, actives raise or lower the signal
Procedure, shortened: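 Cells: HepG2, transiently transfected with cis-regulated multiplexed reporters. Exposure: 24 h. Detection: reporter transcripts amplified, fluorescently labeled, restriction-digested and sized by capillary electrophoresis. Analysis: bidirectional fit relative to DMSO.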

[6] = ATG_SREBP_CIS: Attagene CIS-FACTORIAL HepG2 Assay for human Sterol Regulatory Element Binding (SREBP) (AID 2282962); settings: HepG2 Attagene cis-factorial SREBP reporter, mRNA; actives raise or lower the signal
Procedure, shortened: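 Readout: fluorescent reporter-transcript peaks resolved by capillary electrophoresis after RT-PCR. Cells were human HepG2 carrying transfected cis-promoter reporter constructs, dosed for 24 h. Gain or loss of signal was fitted against DMSO controls.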

[7] = molecular target: Signal transducer and activator of transcription 3 (Homo sapiens) (UniProt P40763); experiment: ATG_STAT3_CIS: Attagene CIS-FACTORIAL HepG2 Assay for human Signal Transducer and Activator of Transcription 3 (STAT3) (AID 2282963); settings: HepG2, Attagene cis-factorial STAT3 reporter transcription; actives raise or lower the signal
Procedure, shortened: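 HepG2, MRTU-transfected, 24 h dosing. RNA → RT → PCR → FAM label → HpaI → CE. Bidirectional fit vs DMSO.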

[8] = ATG_TA_CIS: Attagene CIS-FACTORIAL HepG2 Assay for human TA Basal Promoter (AID 2282964); settings: HepG2 Attagene CIS-factorial TA basal promoter reporter; actives raise or lower the signal
Procedure, shortened: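 Background internal-marker endpoint from a 52-component HepG2 cis-reporter panel. Cells treated 24 h; reporter transcripts quantified via RT-PCR and CE fluorescence against DMSO baseline.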

[9] = ATG_TCF_b_cat_CIS: Attagene CIS-FACTORIAL HepG2 Assay for human T-Cell-Factor with beta-catenin (TCF/b-cat) (AID 2282965); settings: HepG2 TCF/beta-catenin cis-reporter transcription, actives raise or lower the signal
Procedure, shortened: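 HepG2 cells transiently transfected with multiple cis-promoter-regulated reporter transcription units, so endogenous transcription factor activity is measured. Reporter mRNA read 24 hours after dosing by RT-PCR, fluorescent labelling and capillary electrophoresis; bidirectional fitting against DMSO.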

[10] = ATG_TAL_CIS: Attagene CIS-FACTORIAL HepG2 Assay for human TAL Basal Promoter (AID 2282966); settings: HepG2 Attagene cis-factorial TAL promoter reporter; actives raise or lower the signal;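 also: background control endpoint measuring basal TAL promoter reporter mRNA not a specific factor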
Procedure, shortened: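 HepG2, transient MRTU transfection, 24 h compound exposure; RNA → oligo(dT) RT → PCR → 6-FAM primer extension → HpaI digest → CE fluorescence. Bidirectional curve fit vs DMSO. Background-control readout.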

[11] = ATG_TGFb_CIS: Attagene CIS-FACTORIAL HepG2 Assay for human Transforming Growth Factor (TGF) (AID 2282967); settings: HepG2 Attagene CIS TGFb reporter, mRNA transcription; actives raise or lower the signal
Procedure, shortened: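 Liver HepG2 line, cis-factorial reporter panel, 24 h dosing. Quantitation: RT-PCR products labeled with 6-FAM, cut with HpaI, resolved by capillary electrophoresis; DMSO-referenced bidirectional analysis.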

[12] = ATG_VDRE_CIS: Attagene CIS-FACTORIAL HepG2 Assay for human Vitamin D Receptor Element (VDRE) (AID 2282968); settings: HepG2 VDRE cis-reporter transcription, actives raise or lower the signal
Procedure, shortened: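 Steps: transfect HepG2 with multiple reporter transcription units; dose chemicals 24 h; isolate RNA; RT-PCR; label with 6-FAM primer extension; HpaI digest; capillary electrophoresis. Curves fitted both directions against DMSO.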

[13] = molecular target: Nuclear receptor subfamily 1 group I member 3 (Homo sapiens) (UniProt Q14994); experiment: ATG_CAR_TRANS: Attagene TRANS-FACTORIAL HepG2 Assay for human Constitutive Androstane Receptor (CAR) (AID 2282969; active = hit-call score of the fitted dose curve at least 0.9, where 1 is the maximum;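 also: activators raise reporter mRNA above DMSO so AC50 marks induction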); settings: HepG2 Attagene TRANS-FACTORIAL CAR reporter
Procedure, shortened: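 Steps: transient transfection of HepG2 with multiple GAL4-UAS reporter units; 24 h compound incubation; RNA isolation, RT-PCR, 6-FAM primer extension, HpaI digest; capillary electrophoresis. Gain-of-signal relative to DMSO negative control.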

[14] = molecular target: Steroid hormone receptor ERR1 (Homo sapiens) (UniProt P11474); experiment: ATG_ERRa_TRANS: Attagene TRANS-FACTORIAL HepG2 Assay for human Estrogen-Related Receptor alpha (ERRa) (AID 2282971; active = hit-call score of the fitted dose curve at least 0.9, where 1 is the maximum); settings: HepG2 Attagene TRANS reporter, ERRa transactivation
Procedure, shortened: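 Transfected HepG2, 24 h dosing, ERRa-Gal4 chimera driving GAL4-UAS reporter. Readout: reporter mRNA via RT-PCR plus capillary electrophoresis (fluorescence). Positive direction vs DMSO control.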

[15] = molecular target: X-box-binding protein 1 (Homo sapiens) (UniProt P17861); experiment: ATG_Xbp1_CIS: Attagene CIS-FACTORIAL HepG2 Assay for human X-box Binding Protein 1 (XBP1) (AID 2282972); settings: HepG2 XBP1 cis-element reporter, Attagene multiplex; actives raise or lower the signal
Procedure, shortened: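 Read-out: fluorescent reporter mRNA fragments resolved by capillary electrophoresis after RT-PCR. Human HepG2 liver cells carried transfected cis-promoter reporter units and were exposed to chemicals for 24 hours. Gain or loss of signal fitted relative to DMSO baseline.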

[16] = molecular target: Androgen receptor (Homo sapiens) (UniProt P10275); experiment: ATG_AR_TRANS: Attagene TRANS-FACTORIAL HepG2 Assay for human Androgen Receptor (AR) (AID 2282973; active = hit-call score of the fitted dose curve at least 0.9, where 1 is the maximum); settings: HepG2 Attagene TRANS-FACTORIAL AR reporter transcription
Procedure, shortened: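 Readout is reporter transcript abundance, quantified by fluorescent RT-PCR products separated on capillary electrophoresis. Human HepG2 liver cells carried transiently transfected NR-Gal4 chimera plus GAL4-UAS reporter constructs and were dosed for 24 h; activity scored upward versus DMSO.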

[17] = molecular target: Estrogen-related receptor gamma (Homo sapiens) (UniProt P62508); experiment: ATG_ERRg_TRANS: Attagene TRANS-FACTORIAL HepG2 Assay for human Estrogen-Related Receptor gamma (ERRg) (AID 2282977; active = hit-call score of the fitted dose curve at least 0.9, where 1 is the maximum;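 also: hits increase reporter signal over DMSO so potencies reflect activators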); settings: HepG2 Attagene TRANS reporter, ERRg transactivation
Procedure, shortened: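 Induction of reporter transcripts through a chimeric NR-Gal4 protein is quantified in transfected human HepG2 liver cells after 24 h chemical exposure, using RT-PCR with capillary electrophoresis detection and DMSO as baseline.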

[18] = molecular target: Estrogen receptor (Homo sapiens) (UniProt P03372); experiment: ATG_ERa_TRANS: Attagene TRANS-FACTORIAL HepG2 Assay for human Estrogen Receptor alpha (ERa) (AID 2282970; active = hit-call score of the fitted dose curve at least 0.9, where 1 is the maximum); settings: HepG2 Attagene TRANS ERa GAL4 reporter, mRNA
Procedure, shortened: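 Reporter mRNA induction after 24 hours, detected by fluorescent RT-PCR and capillary electrophoresis, gives the read-out. Cells are HepG2 transiently transfected with GAL4-UAS reporter transcription units responding to chimeric NR-Gal4. Activity is taken as gain of signal over DMSO baseline.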

[19] = ATG_GAL4_TRANS: Attagene TRANS-FACTORIAL HepG2 Assay for GAL4 (Internal Marker) (AID 2282976; active = hit-call score of the fitted dose curve at least 0.9, where 1 is the maximum); settings: HepG2 Attagene TRANS GAL4 internal marker reporter
Procedure, shortened: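 RT-PCR/capillary electrophoresis readout of reporter mRNA. HepG2, transient MRTU transfection (GAL4-UAS reporters), 24 h compound exposure. Background-control endpoint, positive direction vs DMSO baseline.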

Measured: AC50

Estrogen-related receptor gamma (Homo sapiens), sequence (P62508 whole entry, looked up, the tested form may be a part): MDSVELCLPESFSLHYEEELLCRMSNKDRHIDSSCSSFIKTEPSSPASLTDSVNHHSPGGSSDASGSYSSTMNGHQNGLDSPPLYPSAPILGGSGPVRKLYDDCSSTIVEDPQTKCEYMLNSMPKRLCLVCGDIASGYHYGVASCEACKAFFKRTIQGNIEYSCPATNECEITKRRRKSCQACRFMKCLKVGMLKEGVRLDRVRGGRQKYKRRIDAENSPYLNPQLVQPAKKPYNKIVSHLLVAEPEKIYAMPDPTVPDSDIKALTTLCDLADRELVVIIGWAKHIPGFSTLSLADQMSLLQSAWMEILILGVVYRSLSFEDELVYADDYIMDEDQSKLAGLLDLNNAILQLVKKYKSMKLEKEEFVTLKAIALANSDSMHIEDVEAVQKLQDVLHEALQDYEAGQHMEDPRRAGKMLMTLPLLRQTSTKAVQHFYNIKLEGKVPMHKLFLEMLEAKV
Nuclear receptor subfamily 1 group I member 3 (Homo sapiens), sequence (Q14994 whole entry, looked up, the tested form may be a part): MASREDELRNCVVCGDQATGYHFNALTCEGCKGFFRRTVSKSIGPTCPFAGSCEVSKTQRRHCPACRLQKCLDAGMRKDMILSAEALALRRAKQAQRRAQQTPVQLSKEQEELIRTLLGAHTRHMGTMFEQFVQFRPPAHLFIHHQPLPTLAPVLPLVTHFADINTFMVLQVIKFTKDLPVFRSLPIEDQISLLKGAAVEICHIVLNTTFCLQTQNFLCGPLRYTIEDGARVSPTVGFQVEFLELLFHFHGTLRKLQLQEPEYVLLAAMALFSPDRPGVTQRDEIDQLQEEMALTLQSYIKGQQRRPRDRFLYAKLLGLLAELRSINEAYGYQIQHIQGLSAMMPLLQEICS
X-box-binding protein 1 (Homo sapiens), sequence (P17861 whole entry, looked up, the tested form may be a part): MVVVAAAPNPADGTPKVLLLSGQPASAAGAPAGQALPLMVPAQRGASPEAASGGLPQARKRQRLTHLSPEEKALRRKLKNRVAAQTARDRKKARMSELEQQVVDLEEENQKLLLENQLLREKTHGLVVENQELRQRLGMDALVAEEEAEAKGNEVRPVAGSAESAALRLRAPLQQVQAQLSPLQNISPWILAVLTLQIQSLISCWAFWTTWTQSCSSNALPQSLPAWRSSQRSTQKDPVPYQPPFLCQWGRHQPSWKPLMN
Androgen receptor (Homo sapiens), sequence (P10275 whole entry, looked up, the tested form may be a part): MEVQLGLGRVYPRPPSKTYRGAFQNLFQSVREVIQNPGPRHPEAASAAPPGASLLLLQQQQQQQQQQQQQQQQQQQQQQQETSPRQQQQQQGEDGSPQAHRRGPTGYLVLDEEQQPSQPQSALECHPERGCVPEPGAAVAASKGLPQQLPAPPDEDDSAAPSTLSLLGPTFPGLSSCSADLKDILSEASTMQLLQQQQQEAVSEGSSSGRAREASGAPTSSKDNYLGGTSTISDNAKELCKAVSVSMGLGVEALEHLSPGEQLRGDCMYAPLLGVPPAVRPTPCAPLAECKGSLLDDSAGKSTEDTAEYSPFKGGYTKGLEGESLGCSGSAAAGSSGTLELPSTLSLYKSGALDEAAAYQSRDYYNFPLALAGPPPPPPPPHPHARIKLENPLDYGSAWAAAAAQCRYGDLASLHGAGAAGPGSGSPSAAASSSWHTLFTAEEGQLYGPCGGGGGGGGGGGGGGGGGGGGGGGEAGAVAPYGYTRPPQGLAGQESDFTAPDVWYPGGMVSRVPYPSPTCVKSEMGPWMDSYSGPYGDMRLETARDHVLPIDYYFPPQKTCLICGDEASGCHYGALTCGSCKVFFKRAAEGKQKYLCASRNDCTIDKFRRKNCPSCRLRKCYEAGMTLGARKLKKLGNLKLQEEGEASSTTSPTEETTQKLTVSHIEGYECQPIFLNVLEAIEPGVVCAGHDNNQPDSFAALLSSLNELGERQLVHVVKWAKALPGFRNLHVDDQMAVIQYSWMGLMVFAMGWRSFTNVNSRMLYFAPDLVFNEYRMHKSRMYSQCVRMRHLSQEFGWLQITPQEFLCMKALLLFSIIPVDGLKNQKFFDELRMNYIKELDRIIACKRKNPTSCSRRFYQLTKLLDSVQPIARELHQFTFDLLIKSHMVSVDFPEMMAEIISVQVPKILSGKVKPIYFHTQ
Signal transducer and activator of transcription 3 (Homo sapiens), sequence (P40763 whole entry, looked up): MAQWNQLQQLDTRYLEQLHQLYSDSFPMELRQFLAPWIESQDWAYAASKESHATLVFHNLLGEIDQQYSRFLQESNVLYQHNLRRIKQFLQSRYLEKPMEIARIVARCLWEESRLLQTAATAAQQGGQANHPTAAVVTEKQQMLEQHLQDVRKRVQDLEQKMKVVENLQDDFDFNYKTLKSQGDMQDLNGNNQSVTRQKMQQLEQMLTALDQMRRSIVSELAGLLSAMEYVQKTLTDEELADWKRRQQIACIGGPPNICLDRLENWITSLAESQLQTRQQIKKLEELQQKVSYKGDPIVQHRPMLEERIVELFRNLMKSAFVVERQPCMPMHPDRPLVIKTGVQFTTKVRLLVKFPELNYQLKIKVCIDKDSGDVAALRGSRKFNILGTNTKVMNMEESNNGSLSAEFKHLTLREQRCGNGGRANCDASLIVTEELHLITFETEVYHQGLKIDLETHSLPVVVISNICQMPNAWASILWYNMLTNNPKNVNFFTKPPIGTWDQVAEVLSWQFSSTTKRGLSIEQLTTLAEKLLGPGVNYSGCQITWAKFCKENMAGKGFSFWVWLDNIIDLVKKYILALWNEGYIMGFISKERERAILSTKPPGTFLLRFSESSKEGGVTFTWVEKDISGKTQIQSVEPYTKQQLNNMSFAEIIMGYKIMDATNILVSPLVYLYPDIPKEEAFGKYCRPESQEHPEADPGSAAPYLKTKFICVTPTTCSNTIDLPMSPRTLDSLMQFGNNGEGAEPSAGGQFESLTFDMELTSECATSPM
Transcription factor Sp1 (Homo sapiens), sequence (P08047 whole entry, looked up): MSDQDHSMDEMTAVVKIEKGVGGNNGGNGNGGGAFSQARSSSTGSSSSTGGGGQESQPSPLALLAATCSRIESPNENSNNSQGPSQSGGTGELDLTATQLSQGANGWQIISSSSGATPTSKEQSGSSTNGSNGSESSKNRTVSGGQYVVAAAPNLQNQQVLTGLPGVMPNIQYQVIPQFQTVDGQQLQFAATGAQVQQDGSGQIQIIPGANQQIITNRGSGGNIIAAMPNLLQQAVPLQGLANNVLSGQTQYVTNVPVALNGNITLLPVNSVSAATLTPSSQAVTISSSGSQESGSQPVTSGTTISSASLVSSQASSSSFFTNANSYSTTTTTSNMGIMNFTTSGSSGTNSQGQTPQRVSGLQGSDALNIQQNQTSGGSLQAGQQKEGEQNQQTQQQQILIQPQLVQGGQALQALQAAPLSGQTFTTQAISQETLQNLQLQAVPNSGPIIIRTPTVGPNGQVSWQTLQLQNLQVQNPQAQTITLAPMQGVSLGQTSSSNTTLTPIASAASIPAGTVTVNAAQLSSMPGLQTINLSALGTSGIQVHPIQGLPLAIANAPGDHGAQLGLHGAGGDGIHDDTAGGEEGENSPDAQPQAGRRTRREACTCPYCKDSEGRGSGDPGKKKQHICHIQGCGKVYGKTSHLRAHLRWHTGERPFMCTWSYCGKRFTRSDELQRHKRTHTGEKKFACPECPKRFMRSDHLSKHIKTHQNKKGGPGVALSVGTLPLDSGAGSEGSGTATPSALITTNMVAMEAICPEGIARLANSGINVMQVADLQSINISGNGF
Steroid hormone receptor ERR1 (Homo sapiens), sequence (P11474 whole entry, looked up, the tested form may be a part): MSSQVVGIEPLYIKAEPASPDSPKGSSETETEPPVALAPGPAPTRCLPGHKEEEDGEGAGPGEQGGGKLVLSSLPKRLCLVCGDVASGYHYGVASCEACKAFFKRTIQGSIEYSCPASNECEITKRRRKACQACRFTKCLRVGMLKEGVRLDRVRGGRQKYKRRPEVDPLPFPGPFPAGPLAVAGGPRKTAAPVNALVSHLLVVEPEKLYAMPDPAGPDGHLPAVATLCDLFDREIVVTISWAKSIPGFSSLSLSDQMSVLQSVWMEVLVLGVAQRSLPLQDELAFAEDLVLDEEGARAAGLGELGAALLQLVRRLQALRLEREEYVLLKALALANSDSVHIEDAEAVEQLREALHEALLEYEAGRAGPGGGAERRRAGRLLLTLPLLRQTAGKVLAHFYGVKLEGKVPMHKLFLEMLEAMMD
Estrogen receptor (Homo sapiens), sequence (P03372 whole entry, looked up, the tested form may be a part): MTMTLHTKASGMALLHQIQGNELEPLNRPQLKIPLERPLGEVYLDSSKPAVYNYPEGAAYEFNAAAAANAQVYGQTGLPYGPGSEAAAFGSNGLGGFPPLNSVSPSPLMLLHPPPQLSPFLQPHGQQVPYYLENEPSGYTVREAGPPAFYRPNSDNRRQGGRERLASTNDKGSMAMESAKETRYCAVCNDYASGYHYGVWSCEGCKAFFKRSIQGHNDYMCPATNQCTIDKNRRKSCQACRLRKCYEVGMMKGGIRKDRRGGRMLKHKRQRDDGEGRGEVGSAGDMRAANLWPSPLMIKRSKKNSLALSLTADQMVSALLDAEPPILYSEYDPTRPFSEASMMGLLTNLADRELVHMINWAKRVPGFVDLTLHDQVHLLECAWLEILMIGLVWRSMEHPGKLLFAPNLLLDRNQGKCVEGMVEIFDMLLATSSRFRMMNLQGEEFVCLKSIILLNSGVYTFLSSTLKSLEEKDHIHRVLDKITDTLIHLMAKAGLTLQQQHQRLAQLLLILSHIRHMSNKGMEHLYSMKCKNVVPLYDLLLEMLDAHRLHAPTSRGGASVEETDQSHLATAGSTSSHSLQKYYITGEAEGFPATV

CCNS(=O)(=O)C(F)(F)C(F)(F)C(F)(F)C(F)(F)C(F)(F)C(F)(F)C(F)(F)C(F)(F)F
inactive: [2] | [3] | [4] | [5] | [6] | [7] | [8] | [9] | [10] | [12] | [13] | [14] | [16] | [17]
active: [1] 3.71 µM and 6.95 µM and 12.9 µM | [2] 146 µM and 29.8 µM | [4] 96.5 µM | [6] 148 µM | [9] 169 µM | [11] 91.1 µM and 44 µM and 40.3 µM | [12] 67.3 µM and 25.7 µM | [15] 73.3 µM and 84.4 µM and 31.5 µM

CC(O)CCO (configuration not stated)
active: [1] 27 µM
inactive: [2] | [3] | [4] | [5] | [6] | [7] | [8] | [9] | [10] | [11] | [12] | [13] | [15]

CCCCCCCCn1sccc1=O
inactive: [2] | [3] | [7] | [8] | [10] | [11] | [19] | [17]
active: [1] 18.5 µM | [4] 18.4 µM | [5] 17 µM | [6] 14.8 µM | [9] 15.6 µM | [12] 16.7 µM | [18] 16.9 µM | [15] 16.5 µM

O=[N+]([O-])C(Br)(CO)CO
active: [1] 158 µM | [3] 100 µM | [4] 170 µM | [5] 145 µM | [9] 100 µM | [11] 23.4 µM | [12] 127 µM | [15] 145 µM
inactive: [2] | [6] | [7] | [8] | [10] | [13] | [18] | [16]

CC(C)(OOC(C)(C)c1ccccc1)c1ccccc1
active: [1] 25 µM | [5] 45.4 µM | [6] 62.9 µM | [7] 100 µM | [10] 142 µM | [12] 26.2 µM | [15] 62.5 µM
inactive: [2] | [3] | [4] | [8] | [9] | [11] | [13] | [16]

Nc1ccc(Cc2ccc(N)cc2)cc1
inactive: [1] | [2] | [3] | [4] | [5] | [6] | [7] | [8] | [9] | [10] | [11] | [12] | [13] | [15]
